HCV inh – qHTS Assay for Inhibitors of Hepatitis C Virus (HCV). Huh7.5.1 HCVcc-Cre infection, luciferase reporter, 44 h. Potency, µM (series often up to 41.8 µM), inactives show top-dose activity change, negative = inhibition, usual class: inhibitors. hit rate 3.4% among 340,000; active = well fitted inhibition curve with a large enough effect; inconclusive = small, poorly fitted or top-dose-only effect, or another doubt; inactive = no such curve, though single readings can be large or run the other way; also: potency is read from the fitted curve at half-maximal effect
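Seed cells (1,000/well) for 4 h; treat with compound and infect with HCVcc-Cre, moi about 0.5. Incubate 44 h, then detect luciferase activity.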
MARV entry inh – qHTS for inhibitors of binding or entry into cells for Marburg Virus | hit rate 1.8% among 300,000 | Potency, µM (series often up to 37.8 µM), for inactives: at the highest dose activity change, negative = inhibition, most hits filed as inhibitors | Marburg virus pseudotyped entry inhibition, cell reporter | AID 540276, 2011; calls by dose curve; tested in HEK293 cells; also: potency is read from the fitted curve at half-maximal effect
Vaccinia Venus – qHTS for Stage-Specific Inhibitors of Vaccinia Orthopoxvirus: Venus Reporter Primary qHTS | Vaccinia virus Venus reporter expression, fluorescence | Potency, µM (titrated, usually from 36.5 µM), for inactives: at the top dose activity change, negative = inhibition, most hits filed as inhibitors | hit rate 0.46% among 330,000; calls by dose curve; tested in A549 cells; also: potency is read from the fitted curve at half-maximal effect; nearly all actives have a fitted effect of over 30% in size
Lassa entry inh – qHTS for Inhibitors of binding or entry into cells for Lassa Virus; Lassa virus pseudotype entry inhibition, cell reporter; Potency, µM (titrated, usually from 37.9 µM), for the others: at the highest dose activity change, negative = inhibition, actives largely listed as inhibitors; hit rate 1.2% among 300,000; AID 540256, 2011; calls by dose curve; tested in HEK293 cells; also: potency is read from the fitted curve at half-maximal effect; nearly all actives have a fitted effect of over 50% in size
HCMV inh – qHTS Assay for inhibitors of the human cytomegalovirus (HCMV). HFF cells, HCMV-luciferase reporter, 72 h; stronger effect = lower value. activity change, negative = inhibition, % at 57.5 µM. hit rate 4.5% among 410,000. AID 1259415, 2018; in the data active = activity change below about -60%; inconclusive = no clear call, values can overlap the other calls; inactive = above about -39%
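After 16 h attachment at 37C, HFF cells received test compound and HCMV-luciferase (1 PFU/cell); reporter luminescence read 72 h later, data normalized against buffer-only and known inhibitor Salinomycin.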
VACV mCherry inh – qHTS for Stage-Specific Inhibitors of Vaccinia Orthopoxvirus: mCherry Reporter Primary qHTS | Vaccinia virus mCherry reporter infection, fluorescence | Potency, µM (titrated, usually from 36.5 µM), without a hit: top-dose activity change, negative = inhibition, hits mostly inhibitors | hit rate 0.63% among 310,000; calls by dose curve; tested in A549 cells; also: potency is read from the fitted curve at half-maximal effect; nearly all actives have a fitted effect of over 35% in size
* marks the source's active call; other numbers are inactive results; i = inactive; ? = inconclusive; . = no result given; + = active, no number; [ ] = dose if it differs, or a comment. In the library only some 7.8% were active in any assay of this set; here they are far more common. % is scaled to controls: 0 for no effect and ±100 for the full control effect.

SMILES | HCV inh | MARV entry inh | Vaccinia Venus | Lassa entry inh | HCMV inh | VACV mCherry inh
Cc1cccc(CNC(=O)c2ccc(NC(=O)N3CCSc4ccccc43)cc2)c1 | . | 13.0%[46.1 µM] | -4.8% | -13.4%[46.1 µM] | 8.1 | -1.3%
Cc1ccc2nc(-c3ccc(NC(=O)COC(=O)c4ccc(Br)o4)cc3)sc2c1 | 14.0% | ? | -6.3% | 5.62µM* | 41.2 | -9.4%
COC(=O)[C@@H]1CCCN1Cc1ccc2c(c1)CN(Cc1ccccc1C)CCO2 | . | . | -2.6% | . | . | -13.9%
C/C(CC1(O)C(=O)N(C)c2ccccc21)=N\O (stereo not given) | 6.0% | 7.9% | -2.4% | 19.4% | ? | i
O=[N+]([O-])c1ccccc1N=NNc1ccccc1 | ? | ? | -3.0% | 19.2%[46.1 µM] | 2.2 | -12.6%
COc1ccc(CC(=O)NCc2nc3cccnc3n2Cc2ccc(F)cc2)cc1OC | . | . | -15.8% | -0.8%[46.1 µM] | -31.3 | -21.1%
COc1cc(OC)cc(C(=O)NCC(=O)NCCN2C(=O)S/C(=C\c3ccccc3Cl)C2=O)c1 | 10µM* | . | . | . | -0.4 | .
c1cn2cc(-c3ccc4c(c3)OCO4)nc2s1 | 5.6% | ? | . | 10.3µM* | 30.5 | .
CC(=O)N1CCCc2cc(S(=O)(=O)Nc3ccc(C)c(F)c3)ccc21 | . | . | -9.8% | 9.8%[46.1 µM] | -6.1 | i
CCCCCn1cc2c(c1-c1ccc(Cl)cc1)c(=O)n(C)c(=O)n2C | . | 13.3%[46.1 µM] | -19.8% | ? | -0.4 | -21.0%
COc1ccccc1Oc1ccc(NC(=O)c2ccc(Cl)cc2)cc1 | 2.82µM* | -14.3% | . | -3.5% | -24.5 | .
COc1ccc(-c2cc(=O)oc3c(C)c(O)ccc23)cc1 | -5.6% | . | . | . | -72.3* | .
O=C(O)CN(CC(=O)O)CC1=CC2C(=CC1=O)Oc1cc(O)c(CN(CC(=O)O)CC(=O)O)cc1C21OC(=O)c2ccccc21 (stereo not given) | . | . | i | . | . | 45.5%
COc1ccc(SCCc2nnc(-c3ccccc3)o2)cc1 | -4.6% | . | . | . | -97.5* | .
COc1ccc(CCC(=O)NC2CC(=O)N(c3ccc(C)c(C)c3)C2)cc1 (stereo not given) | . | . | -8.8%[7.34 µM] | -3.9%[46.1 µM] | 64.6 | -3.8%[7.34 µM]
COc1ccc(-n2cnc3cc([N+](=O)[O-])ccc32)cc1 | -26.2% | -7.2%[46.1 µM] | -2.0% | 29.3% | ? | i
COC(=O)c1cc2c(ccn2-c2ccc(F)cc2)n1CC(C)C | 11.2µM* | 0.0% | . | 0.0% | -5.9 | .
O=C(Cn1cnc2ccccc2c1=O)Nc1nnc(C2CC2)s1 | 9.2% | ? | -12.1% | 19.2% | -18.2 | i
O=C(CC1N=C2c3ccccc3N=C(SCc3ccccc3F)N2C1=O)NCc1cccs1 (stereo not given) | . | . | -14.6% | 12.9%[46.1 µM] | 10.2 | -16.4%
CCN1C(=O)[C@@H]2[C@@H](c3ccc(-c4ccc(Cl)c(Cl)c4)cc3)N3CCCC[C@@]3(C(=O)OC)[C@@H]2C1=O | 13.6% | . | -23.1% | . | 2.2 | i
COc1ccc(-c2nc3ccc([N+](=O)[O-])cc3[nH]2)cc1 | -11.9% | ? | -25.7% | 8.91µM* | 43.8 | -27.6%
CCN(CC)CC1CN(N=Cc2ccc([N+](=O)[O-])o2)C(=O)O1 (stereo not given) | ? | -3.6%[46.1 µM] | 15.8µM* | -3.5%[46.1 µM] | -39.1 | ?
CC(C)CCN(Cc1ccco1)C(=O)Cn1ncc2c([nH]c3ccccc32)c1=O | . | . | -6.5% | -15.8%[46.1 µM] | -7.0 | -8.8%
Cc1cc(C)cc(Nc2cc(C(=O)NCCCN(C)C3CCCCC3)c3ccccc3n2)c1 | . | ? | -8.9%[7.34 µM] | -26.5%[46.1 µM] | -99.0* | -8.2%[7.34 µM]
CNC(=O)c1cc(C(=O)c2ccc(Cl)cc2)c[nH]1 | 15.0% | 21.0%[46.1 µM] | -15.4% | 10.5%[46.1 µM] | 84.6 | i
SMILES | HCV inh | MARV entry inh | Vaccinia Venus | Lassa entry inh | HCMV inh | VACV mCherry inh
Cn1c(=O)n(-c2ccc3c(c2)OCO3)c2nc(-c3ccccc3)nc(C(N)=O)c21 | . | ? | 1.3% | 18.5%[46.1 µM] | 3.8 | -5.4%
COc1ccccc1CNC(=O)COC(=O)/C=C/c1ccc2ccccc2n1 | 11.2% | . | . | . | -62.1* | .
COC(=O)C1=C2CCO[C@H]2[C@@H]2[C@@H](C)[C@H](OC)c3ccccc3[C@@H]12 | . | ? | . | -6.2%[14.3 µM] | . | .
CC(OC(=O)c1cccs1)C(=O)Nc1nc(-c2ccccc2)cs1 (stereo not given) | -3.2% | -5.4%[46.1 µM] | -1.9% | ? | 13.1 | -13.6%
ON=C(c1ccccc1)c1ccc2c3c(cccc13)CC2 | . | . | ? | . | -62.3* | -19.7%
COc1ccc(/C=C/c2c([N+](=O)[O-])c(=O)n(C)c(=O)n2C)cc1OC | -9.1% | ? | -1.7% | 12.7% | -32.8 | -5.0%
Oc1cc(-c2nc3ccccc3s2)cc2c1OCCN(Cc1cccn1-c1ncccn1)C2 | . | . | -1.5% | . | . | -12.7%
COc1ccc(-n2cc(-c3ccc4c(c3)OCO4)n(CC(=O)Nc3cccc(C)c3C)c2=O)c(OC)c1 | . | ? | -13.9% | ? | -86.0* | -16.5%
CCC(C(=O)NCCC(C)C)n1ccc2cc(S(=O)(=O)N3CCCCC3)ccc21 (stereo not given) | 10µM* | . | 0.0%[7.34 µM] | . | . | i[7.34 µM]
CCN1C(=O)CCN(C2CCCC2)c2nc(Nc3ccc(C(=O)NC4CCN(C)CC4)cc3OC)ncc21 | 29.1%[8.37 µM] | . | ? | . | -72.9* | ?
O=C(NCc1cccc(C(F)(F)F)c1)c1cc(-c2ccccc2)nn1CC1CC(c2cccnc2)=NO1 (stereo not given) | -21.8% | . | ? | . | -1.2 | -3.5%
CC1CN(C(=O)CCC(=O)Nc2cc(F)ccc2F)c2ccccc2S1 (stereo not given) | . | . | -11.9% | -3.0%[46.1 µM] | -77.7* | -8.9%
Cc1ccc(NC(=O)c2cc(-c3ccc(C)o3)nc3ccccc23)cc1 | -8.6% | -20.1% | -10.0% | 12.7% | 18.3 | -14.2%
C(=CCSc1ccccn1)CSc1ccccn1 | . | . | . | . | 5.8 | .
Cc1ccc(NC(=O)CSc2nc3ccc(NC(=O)c4ccco4)cc3s2)cc1 | . | 1.7%[46.1 µM] | -15.0% | 3.5%[46.1 µM] | -62.4* | -5.5%
Cc1c(O)ccc2c(CN3CCOCC3)cc(=O)oc12 | 6.9% | . | . | . | + | .
Cc1ccc(Cl)cc1NC(=O)CSc1nc(C)c(C)c(C)c1C#N | . | -33.6%[46.1 µM] | -11.5% | -2.6%[46.1 µM] | -84.6* | -10.8%
CC(=O)Nc1ccc2c(=O)n(-c3ccccc3)sc2c1 | . | . | -1.4% | . | -75.4* | i
CCCNC(=O)c1ccc(COc2ccc(C(C)(C)C)cc2)o1 | 12.6µM* | ? | -23.9% | ? | 2.7 | i
COc1cc(S(=O)(=O)Nc2ccc3nc(C)sc3c2)ccc1NC(C)=O | ? | . | . | . | -88.3* | .

Screens: PubChem, National Center for Advancing Translational Sciences (NCATS)
